Experimental data taken from PubChem BioAssay AID1069 (NMMLSC, 2008).
The source made the active and inactive calls.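 The calls were made as follows: active = high combined rank on largest and smallest cell-count-weighted shift across three tests, rank score above 45, floors 50 and 25 (some results past the limit were not filed as active); inactive = the rest.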

Assay: activators of LNCaP cell differentiation, retest, confirmation, side scatter shift, flow cytometry (AID 1069);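 also: LNCaP human prostate cancer cells in low-serum medium with charcoal-stripped FBS; percent of cells with raised granularity gated so DMSO controls show 10%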
Details: 4 d, stronger effect = higher value

Row | Structure (SMILES) | side scatter shift (at 100 µM) | side scatter shift (side scatter shift, at 10 µM) [%]
1 | Cc1cc(N2CCC(N(C)C3CCCC3)CC2)nc2cc(O)ccc12 | 65.4% (inactive) | 22.5
2 | Cn1c(C(=O)NCCC2=CCCCC2)cc2c(=O)n3ccccc3nc21 | 11.5% (inactive) | 5.75
3 | CCCc1ccc(Oc2cn[nH]c2-c2ccc(O)c(C)c2O)cc1 | 40% (inactive) | 4.85
4 | O=C(Cc1coc(-c2ccc(F)cc2)n1)N1CCOCC1 | 9.7% (inactive) | 2.15
5 | COc1ccc(N2CCN(c3oc(COc4ccccc4Cl)nc3C#N)CC2)cc1 | 24.8% (inactive) | 9.2
6 | O=C(CCn1c(=O)oc2ccccc21)NCCCN1CCN(c2ccc(F)cc2)CC1 | 25.4% (inactive) | 4.25
7 | CCCCn1c2c(c3ccccc31)CCc1nonc1-2 | 20.1% (inactive) | 2.8
8 | Cc1ccc(-n2c(SCC(=O)Nc3nccs3)nc3c(c2=O)SCC3)cc1 | 16.9% (inactive) | 9.7
9 | O=C(CN1CCN(Cc2ccc3c(c2)OCO3)CC1)N1CCc2[nH]c3ccc(F)cc3c2C1 | 20.8% (inactive) | 7.3
10 | COc1ccc(N2CCN(CCCNC(=O)CN3CCN(Cc4ccccc4C)C3=O)CC2)cc1 | 15.8% (inactive) | 16.6
11 | CCn1c(=O)cc(OCC(=O)O)c2ccccc21 | 31.8% (inactive) | 6.7
12 | CCN1CCCC1CNC(=O)c1cc2c(-c3ccc(Cl)cc3)nn(C)c2s1 (stereo not given) | 35.7% (active) | 56.7
13 | Cc1ccc(Nc2cc(=O)n(C3CCCCC3)c(=O)[nH]2)cc1C | 0% (inactive) | 10.6
14 | CN1CCN(CCCNC(=O)c2cc3c(-c4ccc(Cl)cc4)nn(C)c3s2)CC1 | 14.3% (active) | 57
15 | Cc1ccc(S(=O)(=O)NCCCCC(NC(=O)OC(C)(C)C)C(=O)O)cc1 (stereo not given) (tested in a mixture with another compound) | 8.9% (inactive) | 5.45
16 | CCn1c(=O)cc(SCC(=O)N2CCN(C3CCCCC3)CC2)c2ccccc21 | 16.7% (inactive) | 6.55
17 | CCN(CC)CC(=O)Nc1ccc(-c2nc3cc(NC(=O)CN(CC)CC)ccc3o2)cc1 | 0% (active) | 42
18 | Cc1oc(-c2cccc(Cl)c2)nc1CN1CCCC(C(=O)NC(C)c2ccc3c(c2)OCCO3)C1 (stereo not given) | 0% (inactive) | 1.65
19 | Cc1cccc(-c2nc(CN3CCCC(C(=O)NC4CCCCC4)C3)c(C)o2)c1 (stereo not given) | 21.4% (inactive) | 7.35
20 | COC(=O)c1[nH]c2c(c1C)C(=O)CCC2 | 7.2% (inactive) | 3.6
21 | CCOc1ccc(C(=O)Nc2ccc(Cl)cn2)cc1Cl | 22% (inactive) | 2.75
22 | O=C(NCCCN1CCN(c2ccccc2F)CC1)C1CCCN(S(=O)(=O)c2cnc[nH]2)C1 (stereo not given) | 7.3% (inactive) | 4.1
23 | COC(=O)Nc1sc2c(c1C(N)=O)CCCCCC2 | 10% (inactive) | 5.65
24 | O=C(NCCCN1CCN(c2ccc(F)cc2)CC1)c1cccc(N2CCCC2=O)c1 | 51.9% (active) | 13.7
25 | N#CC1=C(N)OC2=C(C(=O)CCC2)C1c1ccc(OC(=O)N2CCOCC2)cc1 (stereo not given) | 7.8% (inactive) | 2.45
